# Reference: the supplement of paper PMC6555819
# Columns and labels:
# Assay in all cases: PBM binding z-score (relative to random genomic background probes); higher = stronger binding; sequences stand for … in GC…GCGATTGACAGCGTAGAATGAAGG
# [1] = tested on: PPARg:RXRa DBDmut IVT, anti-RXR (DBD mutation: RXRa K156A/R161A, NR concentration 270 nM, RXRa partner concentration 90 nM)
# Outline: (§1)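 Ligand-free nuclear receptor dimers were applied to custom Agilent 4×180K protein-binding microarrays whose double-stranded probes carried direct-repeat seeds, single-nucleotide variants, half-site ablations and random human genomic background sequences in 34-nt variable regions. Incubation lasted 1 h. Binding z-scores were computed against the random background probes from regression-normalized fluorescence.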
# [2] = tested on: PPARg:RXRa IVT, anti-PPARg (NR concentration 270 nM, RXRa partner concentration 90 nM)
# Outline: as §1
# [3] = tested on: PPARg DBDmut:RXRa IVT, anti-PPARg (DBD mutation: PPARg1 K132A/R137A, NR concentration 270 nM, RXRa partner concentration 90 nM)
# Outline: as §1
# [4] = tested on: PPARg DBDmut IVT, anti-PPARg (DBD mutation: PPARg1 K132A/R137A, NR concentration 270 nM)
# Outline: as §1
# [5] = tested on: PPARg homodimer (NR concentration 180 nM)
# Outline: as §1
# [6] = tested on: PXR:RXRa (NR concentration 270 nM, RXRa partner concentration 90 nM)
# Outline: as §1
# [7] = tested on: PXR homodimer (NR concentration 270 nM)
# Outline: as §1
# [8] = tested on: RARa:RXR (NR concentration 270 nM, RXRa partner concentration 90 nM)
# Outline: as §1
# [9] = tested on: RARa homodimer (NR concentration 270 nM)
# Outline: as §1
# [10] = tested on: RARb:RXRa (NR concentration 270 nM, RXRa partner concentration 90 nM)
# Outline: as §1
Sequence,PBM binding z-score [1],PBM binding z-score [2],PBM binding z-score [3],PBM binding z-score [4],PBM binding z-score [5],PBM binding z-score [6],PBM binding z-score [7],PBM binding z-score [8],PBM binding z-score [9],PBM binding z-score [10]
TAGCCTAGGTCGTTGGGCCAGTATAGTACGCATC,-0.226,0.592,-0.845,-0.754,-0.186,-0.0683,-0.446,0.0528,-0.627,1.02
GGTACAGGGTCAAGGCCAGAGTACGCGTATTGAT,1.42,3.96,0.368,0.441,2.35,3.98,0.674,4.77,0.889,4.63
TAGCCTAGGTAATTGGGCCAGTATAGTACGCATC,1.83,2.8,0.0704,-0.276,-0.531,-0.502,-0.469,-0.743,-0.501,-0.455
GCTACAGGGTCAAGGCCAGAGTACGCGTATTGAT,2.54,3.15,-0.313,0.11,2.84,4,0.0658,4.7,0.58,4.59
TCTTGTAGATCAAAGGTTAATAAAGCCGAAGCCT,2.46,3.56,0.977,1.2,1.25,1.62,0.19,2.43,1.02,1.64
TTACCAAGGTGAGCTAAGGTCGTTGATCCAACTC,1.04,1.93,-0.698,-0.173,0.0568,4.6,0.308,2.41,-1.25,1.91
AGTCGAAGTTCACTAGGTAACGTAAGATTCAGCT,1.76,3.45,0.653,0.81,0.849,1.88,1.18,0.939,0.371,2.91
ACTAGCAGGCCAAGGGTCACGCAAGATTAGTCCG,1.52,4.53,0.585,-0.153,2.62,4.25,-0.0194,5.33,0.787,4.2
ATCTCTAGGTAAAGTTCAGTGAAAGATCGATAGA,2.6,2.6,1.37,0.916,1.68,2.11,1.93,1.86,1.27,2.86
CGTCCAAGGTCATAGGAGGGCAGTGAAGACAGAT,3.1,3.89,1.14,0.568,2.4,6.12,1.56,4.4,0.613,5.06
TCTCGGAGGACACGAAGGTCAGAGTTTTCCAGAG,1.44,1.35,-0.952,-0.619,1.53,2,1.37,2.07,0.114,3.32
CAAACTAGGTCACGAAAGGTGAAAGTCGAATGAC,8.57,8.88,1.44,1.5,3.13,4.13,0.228,4.69,1.24,4.84
GCGACTGGGGCATCAGCGGGTTACCATAACTTAA,3.43,2.86,-0.728,-1.07,0.437,-0.0944,-0.517,0.346,-0.439,0.729
CGAACTAGGTAATTGACAGGACAGTGAATAGTAA,5.41,4.17,0.954,0.672,0.615,-0.222,-0.131,-0.274,0.178,-0.185
GCATATAGGTAAAACAAGGTGAAAGTCCGATTGT,3.96,3.34,0.889,0.508,0.332,0.851,-0.261,1.85,-0.0924,0.432
CAAACTAGGCCACAGAGGTCAAAGTCCGTGCGTA,7.36,7.37,2.08,0.00435,3.3,5.81,4.73,6.18,0.998,4.29
AGTATTAGTTGAGACGAGGGCAACCGATAGGTTG,-0.068,0.769,0.458,0.336,0.923,1.63,0.87,1.01,1.25,1.2
TCTTGTAGATCAAGCAGGTTAACAAAGCCTGAGT,1.57,0.741,0.45,0.44,0.0405,0.699,0.326,0.629,-0.263,0.298
CCTACTAGGCCAAAGGTCATTGATTCCAATGCTC,6.51,7.41,1.46,1.49,3.89,5.56,2.25,6.39,2.46,4.79
CCTTACGGCTCAAGGTTATAGCACGGGTGGTACG,-0.441,-0.312,-1.23,-0.222,0.358,0.204,0.404,0.389,0.282,0.562
CGTCCAAGGTTAATGCTAGGTCAGTGAAAGCATT,1.24,1.56,0.173,-0.333,1.1,1.81,0.209,2.86,-0.141,2.83
TCTTGTAGATAAACAGGAGGTTAAGAAAGATCGA,1.35,0.282,0.991,1.09,0.0399,0.748,-0.0168,1.05,0.379,0.359
CCGACTGGGGCATAAGGTAACCATAAGCCAGCCC,2.94,2.7,-0.714,-0.986,0.375,-0.534,-0.805,0.0245,-0.0601,0.594
ACTAGCAGGCCAAGTTTGGGTCCCTCAAACAAAG,0.359,-0.00665,-1.13,-1.25,-0.378,-0.465,-0.57,-0.00931,-0.776,0.3
AGTCAAAGTTCACTAGGTAACGTACGATTCAGCT,3.29,5.13,1.36,1.27,3.23,4.37,3.12,3.45,1.53,4.71

Sequence,PBM binding z-score [1],PBM binding z-score [2],PBM binding z-score [3],PBM binding z-score [4],PBM binding z-score [5],PBM binding z-score [6],PBM binding z-score [7],PBM binding z-score [8],PBM binding z-score [9],PBM binding z-score [10]
CGTCCAAGGTCAGAGAGGGCAGTGAATGCCGAGT,2.19,2.6,-0.519,-0.66,1.84,3.91,6.38,3.14,0.679,4.88
TCTATTAGTAGAAGGGCAACCGACGAGTCCGTTT,1.9,0.562,0.63,-0.0614,0.492,0.479,0.325,0.693,0.276,1.36
AGGATGAGGTTACCAAAGATCAGGGAAACGCTTG,0.68,1.09,0.557,0.461,1.12,1.47,0.27,2.02,0.36,2.12
TCATATATGTAATACAGGTGAAAGTCGGCATCTA,2.42,2.27,1.39,1.75,0.745,0.801,0.494,1.41,0.947,0.42
CAATCTAGGTCAAGGTCAAAGTCGGTTTGTGCCA,8.63,8.84,5.16,1.26,4.33,5.3,1.93,5.63,1.12,4.9
GCTGCTAGGTCAACTGATGGTCAGGTAAAGCTCG,4.69,4.23,-0.376,-0.724,2.17,1.83,-0.677,3.15,0.327,4.45
GATACAGGGTCAGCTAGAGGCGAGAGTATGGAAA,1.45,2.17,-0.6,-0.459,1.77,2.25,-0.498,3.52,0.0279,4.1
GGAACGAGGGCAACGTTGATAGCATCTGTCGACG,4.02,3.49,0.439,0.351,-0.132,0.282,-0.723,0.65,-0.381,2.32
TCTAGCAGGCCAGAGGGTCACTAAAGAGGTACGG,0.806,0.475,-0.497,-1.37,0.659,1.14,-0.609,1.8,-0.574,2.05
CCTACTGGGCCACGAAAGGTCAATGATTCAGTGA,5.81,6.07,0.295,-0.781,2.45,4.54,0.206,4.68,0.747,4.09
ATATCTAGGTTAGCTGGGGTCATTCAGACTAGGC,6.63,6.38,2.02,2.45,2.3,6.2,4.27,5.11,1.57,3.18
TCATATAGGTAAATGCTAGGTGAGAGTCCGATCT,3.83,2.57,0.808,0.825,0.0695,0.187,0.158,0.343,0.662,0.218
CCTAGCAGGCGAATCTGGGTCACTCAAGGCTTGA,4.47,5.39,-1.46,-1.28,0.225,0.221,-0.605,1.13,-0.282,0.812
ATCTCTAGGTAACCAAGTTCAGCGAATGCCGAAC,3.55,2.95,1.37,0.686,0.704,2.02,1.3,1.04,0.165,1.34
CATCCAAGGTCAATGCTAGGTCAGTGAAAGCATT,3.38,4.16,0.505,0.239,5.51,4.73,1.76,5.95,2.23,5.04
ACAGACCGGTGAGTGAAGGTAACTCAGCTGGACG,-0.439,-0.283,-0.662,-1.09,-0.786,-0.593,-0.655,-0.54,-0.997,-0.197
CCGACTGGGGCAAAGGTTACCATACTCAGTACGA,4.37,6,0.389,-0.153,1.16,2.32,-0.304,3.94,0.0257,2.4
GCATATAGGTAATACAGGGTGAAAGTCCGATTGT,4.15,3.22,1.15,0.404,1.08,0.411,0.164,1.35,0.52,0.281
TCTTGTAGATTAGCAGGTTAAGAAAGCTGGCCAA,1.76,0.791,-0.369,-0.0447,0.0886,0.329,0.0335,0.552,0.796,0.197
GATACAGGGTTAGCTAGAGGCCAGAGTATGGAAA,-0.257,0.231,-0.237,-1.22,0.107,0.293,-0.052,0.625,-0.595,1.07
GCGACTGGGGCATCAGCAGGTGACCATAACTTAA,4.17,3.33,-0.697,-0.862,0.0227,-0.51,-0.76,-0.136,-0.252,0.702
CGAACTAGGTCATTGACAGGCCAGTGAATAGTAA,8.3,7.98,0.866,1.34,1.29,1.34,-0.173,2.06,-0.0851,3.64
CATACAGGGTTAGCTAGGCCAGAGTAGGGACGGC,-0.169,0.541,-0.056,-0.72,-0.367,-0.275,-0.684,0.13,-0.529,1.07
TAGCCTAGGTCATTGAGCCAGTATAGTACGCATC,1.41,2.41,0.454,0.0795,0.0834,1.53,-0.111,2.18,-0.419,3.6
